# Measurements as given in the supplement of paper PMC10681739.
# Molecular target: T1, ETS1 (UniProt P14921)
# T1 sequence: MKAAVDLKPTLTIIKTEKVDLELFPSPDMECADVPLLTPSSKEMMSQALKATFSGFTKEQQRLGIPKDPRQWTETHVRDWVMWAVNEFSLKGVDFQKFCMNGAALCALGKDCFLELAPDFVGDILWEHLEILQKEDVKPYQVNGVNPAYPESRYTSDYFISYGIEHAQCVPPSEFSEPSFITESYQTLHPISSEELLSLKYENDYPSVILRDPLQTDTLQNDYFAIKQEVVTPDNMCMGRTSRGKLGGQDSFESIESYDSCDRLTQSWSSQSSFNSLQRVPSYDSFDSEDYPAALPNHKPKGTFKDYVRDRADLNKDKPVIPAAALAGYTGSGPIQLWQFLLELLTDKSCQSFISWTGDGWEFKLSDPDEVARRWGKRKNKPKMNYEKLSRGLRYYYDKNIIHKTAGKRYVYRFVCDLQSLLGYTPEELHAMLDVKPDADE
# Experiment: TF binding intensity (PBM fluorescence), negative control probe (arbitrary fluorescence units); higher = stronger binding
# Protocol: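 gcPBM negative-control 36-bp genomic probes lacking TF binding sites. Each was incubated with recombinant human ETS1 or RUNX1 alone and detected by antibody fluorescence. Values are medians over replicate spots (4 spots for the ETS1-RUNX1 arrays, 3 for the ETS1-ETS1 array). The probes sit in constant array flanks that are not printed.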
row,Sequence,TF binding intensity
1,GCAGTGAGCTGAGATCACACCATTGCACTCCAGCCT (protein concentration 10 nM),135
2,AAACAAAGTAAGCTTTTAAGGACTCTGGTCAGAAAC (protein concentration 10 nM),101
3,TAGAAACCGTGTTTTAAATTTAACACTGGTAAGATG (protein concentration 10 nM),113
4,CCATTAGTTCATCTTACACTCTGCCCTTTAACGTGG (protein concentration 10 nM),127
5,TCAGCCTGAGAGCTATGTGGGTGAATAAAAATAAAA (protein concentration 1 nM),499
6,CAGAAGTTATAATAATTAATGATATCATTCAGTGTG (protein concentration 10 nM),118
7,AAAACAAACAAACCAAACAACACAACAGAAGTTTTC (protein concentration 10 nM),150
8,GTCTTGTTACTGGAGTGTGATAGCACCTAATAATAT (protein concentration 10 nM),150
9,TCCAGAATTGCAAGGTCTGGGGAGCTGGGTGCCACA (protein concentration 10 nM),107
10,AAGCCTGGAGTTGGGGTGGTGGGGTGAGAATCAGCC (protein concentration 10 nM),170
11,AGGCCTCTGCTCTCCTGGAGCTCATGACAAGTAAAC (protein concentration 10 nM),118
12,CTGGGGTGGCGCCAGCCTTATTATGACTAACCATGA (protein concentration 10 nM),105
13,TCGAGTGGTGAGAAGGAGAAGGAGCGGCTGGGAGGC (protein concentration 10 nM),137
